{"source": "paper PMC11062922", "about": "(Nature Chemical Biology, 2023)", "design_in_all_cases": "species or system human, MV4-11 + K-562 + COLO205 + SK-N-BE2 + OVCAR-8", "key": {"CDC7": {"test_system": "CDC7", "conditions": "read-out: apparent Kd; compound concentrations: 100 nM and 1000 nM (sheet 'Samples'), CATDS: 9.1392533314382199E-2; n = 1"}, "CDKL5": {"test_system": "CDKL5", "conditions": "read-out: apparent Kd, n = 1"}, "CLK1": {"test_system": "CLK1", "conditions": "read-out: apparent Kd; compound concentrations: 100 nM and 1000 nM (sheet 'Samples'), CATDS: 0.12211476464111; n = 1"}, "CLK4": {"test_system": "CLK4", "conditions": "read-out: apparent Kd; compound concentrations: 100 nM and 1000 nM (sheet 'Samples'), CATDS: 0.114770368167016; n = 1"}, "CSNK2A1;CSNK2A3": {"test_system": "CSNK2A1;CSNK2A3", "conditions": "read-out: apparent Kd; compound concentrations: 100 nM and 1000 nM (sheet 'Samples'), CATDS: 0.31191577539645199; n = 1"}, "CSNK2A2": {"test_system": "CSNK2A2", "conditions": "read-out: apparent Kd; compound concentrations: 100 nM and 1000 nM (sheet 'Samples'), CATDS: 0.34928398987599801; n = 1"}, "DYRK1A": {"test_system": "DYRK1A", "conditions": "read-out: apparent Kd; compound concentrations: 100 nM and 1000 nM (sheet 'Samples'), CATDS: 0.194548178255603; n = 1"}, "CDK2": {"test_system": "CDK2", "conditions": "read-out: apparent Kd; compound concentrations:100 nM and 1000 nM (sheet 'Samples'); n = 1"}, "FLT3": {"test_system": "FLT3", "conditions": "read-out: apparent Kd; compound concentrations:100 nM and 1000 nM (sheet 'Samples'); n = 1"}, "CDK16": {"test_system": "CDK16", "conditions": "read-out: apparent Kd; compound concentrations:100 nM and 1000 nM (sheet 'Samples'); n = 1"}, "CDK17": {"test_system": "CDK17", "conditions": "read-out: apparent Kd; compound concentrations:100 nM and 1000 nM (sheet 'Samples'); n = 1"}, "CDK6": {"test_system": "CDK6", "conditions": "read-out: apparent Kd; compound concentrations:100 nM and 1000 nM (sheet 'Samples'); n = 1"}, "ICK": {"test_system": "ICK", "conditions": "read-out: apparent Kd; compound concentrations:100 nM and 1000 nM (sheet 'Samples'); n = 1"}, "NNT": {"test_system": "NNT", "conditions": "read-out: apparent Kd; compound concentrations:100 nM and 1000 nM (sheet 'Samples'); n = 1"}, "CDK7": {"test_system": "CDK7", "conditions": "read-out: apparent Kd; compound concentrations: 100 nM and 1000 nM (sheet 'Samples'), CATDS: 6.6688716966174802E-2; n = 1"}, "EPHA4": {"test_system": "EPHA4", "conditions": "read-out: apparent Kd; compound concentrations: 100 nM and 1000 nM (sheet 'Samples'), CATDS: 4.9130602297819598E-2; n = 1"}, "EPHA5": {"test_system": "EPHA5", "conditions": "read-out: apparent Kd; compound concentrations: 100 nM and 1000 nM (sheet 'Samples'), CATDS: 4.6938657100171297E-2; n = 1"}, "EPHB2": {"test_system": "EPHB2", "conditions": "read-out: apparent Kd; compound concentrations: 100 nM and 1000 nM (sheet 'Samples'), CATDS: 5.6373238091853198E-2; n = 1"}, "EPHB4": {"test_system": "EPHB4", "conditions": "read-out: apparent Kd; compound concentrations: 100 nM and 1000 nM (sheet 'Samples'), CATDS: 6.1848145802902502E-2; n = 1"}, "ERCC2": {"test_system": "ERCC2", "conditions": "read-out: apparent Kd; compound concentrations: 100 nM and 1000 nM (sheet 'Samples'), CATDS: 7.18018036860264E-2; n = 1"}, "FER": {"test_system": "FER", "conditions": "read-out: apparent Kd; compound concentrations: 100 nM and 1000 nM (sheet 'Samples'), CATDS: 6.7369227307756602E-2; n = 1"}, "GAK": {"test_system": "GAK", "conditions": "read-out: apparent Kd; compound concentrations: 100 nM and 1000 nM (sheet 'Samples'), CATDS: 6.1535147387706803E-2; n = 1"}, "GSK3A": {"test_system": "GSK3A", "conditions": "read-out: apparent Kd; compound concentrations: 100 nM and 1000 nM (sheet 'Samples'), CATDS: 4.87406111355713E-2; n = 1"}, "PIK3CB": {"test_system": "PIK3CB", "conditions": "read-out: apparent Kd; compound concentrations: 100 nM and 1000 nM (sheet 'Samples'), CATDS: 5.9648096714639699E-2; n = 1"}, "PRKAA1": {"test_system": "PRKAA1", "conditions": "read-out: apparent Kd; compound concentrations: 100 nM and 1000 nM (sheet 'Samples'), CATDS: 4.9195025679132399E-2; n = 1"}, "PRKAG2": {"test_system": "PRKAG2", "conditions": "read-out: apparent Kd; compound concentrations: 100 nM and 1000 nM (sheet 'Samples'), CATDS: 5.0151658649726198E-2; n = 1"}, "PTK2B": {"test_system": "PTK2B", "conditions": "read-out: apparent Kd; compound concentrations: 100 nM and 1000 nM (sheet 'Samples'), CATDS: 5.5106996532726202E-2; n = 1"}, "PTK2": {"test_system": "PTK2", "conditions": "read-out: apparent Kd; compound concentrations: 100 nM and 1000 nM (sheet 'Samples'), CATDS: 5.55941477403585E-2; n = 1"}, "RPS6KA6": {"test_system": "RPS6KA6", "conditions": "read-out: apparent Kd; compound concentrations: 100 nM and 1000 nM (sheet 'Samples'), CATDS: 5.82257386615097E-2; n = 1"}, "TNK1": {"test_system": "TNK1", "conditions": "read-out: apparent Kd; compound concentrations: 100 nM and 1000 nM (sheet 'Samples'), CATDS: 9.1910216493779603E-2; n = 1"}, "TNK2": {"test_system": "TNK2", "conditions": "read-out: apparent Kd; compound concentrations: 100 nM and 1000 nM (sheet 'Samples'), CATDS: 8.5615413066405396E-2; n = 1"}, "HSP90B1": {"test_system": "HSP90B1", "conditions": "read-out: apparent Kd; compound concentrations:100 nM and 1000 nM (sheet 'Samples'); n = 1"}, "MAP2K1": {"test_system": "MAP2K1", "conditions": "read-out: apparent Kd; compound concentrations:100 nM and 1000 nM (sheet 'Samples'); n = 1"}, "MAP2K2": {"test_system": "MAP2K2", "conditions": "read-out: apparent Kd; compound concentrations:100 nM and 1000 nM (sheet 'Samples'); n = 1"}, "NQO1": {"test_system": "NQO1", "conditions": "read-out: apparent Kd; compound concentrations:100 nM and 1000 nM (sheet 'Samples'); n = 1"}}, "note": "Read-outs that look alike come from different tables or passages of the source."}
{"smiles": "O=C1N=C(N[C@@H]2C[C@H]2c2ccccc2)S/C1=C\\c1ccc2ncccc2c1", "note": "[RO4915610-000]", "values": [{"measurement": "potency estimated from few doses", "setting": "CDC7", "result": 1.8, "unit": "µM"}, {"measurement": "potency estimated from few doses", "setting": "CDKL5; compound concentrations: 100 nM and 1000 nM (sheet 'Samples'), CATDS: 0.100532719571443", "result": 1.13, "unit": "µM"}, {"measurement": "potency estimated from few doses", "setting": "CLK1", "result": 0.542, "unit": "µM"}, {"measurement": "potency estimated from few doses", "setting": "CLK4", "result": 0.671, "unit": "µM"}, {"measurement": "potency estimated from few doses", "setting": "CSNK2A1;CSNK2A3", "result": 0.0615, "unit": "µM"}, {"measurement": "potency estimated from few doses", "setting": "CSNK2A2", "result": 0.0511, "unit": "µM"}, {"measurement": "potency estimated from few doses", "setting": "DYRK1A", "result": 0.154, "unit": "µM"}]}
{"smiles": "O=C(Nc1n[nH]c2cc(-c3ccoc3)ccc12)C1CC1", "note": "[SB-738481]", "values": [{"measurement": "potency estimated from few doses", "setting": "CDK2", "result": 1.47, "unit": "µM"}, {"measurement": "potency estimated from few doses", "setting": "CDKL5; compound concentrations:100 nM and 1000 nM (sheet 'Samples')", "result": 1.1, "unit": "µM"}, {"measurement": "potency estimated from few doses", "setting": "FLT3", "result": 0.884, "unit": "µM"}]}
{"smiles": "CS(=O)(=O)N1CCC(Nc2ncc(C(=O)c3c(F)cccc3F)c(N)n2)CC1", "note": "[RO4930481-000]", "values": [{"measurement": "potency estimated from few doses", "setting": "CDK16", "result": 1.35, "unit": "µM"}, {"measurement": "potency estimated from few doses", "setting": "CDK17", "result": 1.47, "unit": "µM"}, {"measurement": "potency estimated from few doses", "setting": "CDK2", "result": 1, "unit": "µM"}, {"measurement": "potency estimated from few doses", "setting": "CDK6", "result": 1.75, "unit": "µM"}, {"measurement": "potency estimated from few doses", "setting": "ICK", "result": 1.26, "unit": "µM"}, {"measurement": "potency estimated from few doses", "setting": "NNT", "result": 1.11, "unit": "µM"}]}
{"smiles": "COc1ccc(Nc2nccc(N3CCC(NC(=O)C(C)c4ccc(Cl)cc4)C3)n2)cc1", "note": "(stereo not drawn) [GSK1379735A]", "values": [{"measurement": "potency estimated from few doses", "setting": "CDK7", "result": 0.733, "unit": "µM"}, {"measurement": "potency estimated from few doses", "setting": "EPHA4", "result": 1.41, "unit": "µM"}, {"measurement": "potency estimated from few doses", "setting": "EPHA5", "result": 1.6, "unit": "µM"}, {"measurement": "potency estimated from few doses", "setting": "EPHB2", "result": 1.02, "unit": "µM"}, {"measurement": "potency estimated from few doses", "setting": "EPHB4", "result": 0.846, "unit": "µM"}, {"measurement": "potency estimated from few doses", "setting": "ERCC2", "result": 0.641, "unit": "µM"}, {"measurement": "potency estimated from few doses", "setting": "FER", "result": 0.719, "unit": "µM"}, {"measurement": "potency estimated from few doses", "setting": "GAK", "result": 0.854, "unit": "µM"}, {"measurement": "potency estimated from few doses", "setting": "GSK3A", "result": 1.44, "unit": "µM"}, {"measurement": "potency estimated from few doses", "setting": "PIK3CB", "result": 0.91, "unit": "µM"}, {"measurement": "potency estimated from few doses", "setting": "PRKAA1", "result": 1.41, "unit": "µM"}, {"measurement": "potency estimated from few doses", "setting": "PRKAG2", "result": 1.34, "unit": "µM"}, {"measurement": "potency estimated from few doses", "setting": "PTK2B", "result": 1.08, "unit": "µM"}, {"measurement": "potency estimated from few doses", "setting": "PTK2", "result": 1.06, "unit": "µM"}, {"measurement": "potency estimated from few doses", "setting": "RPS6KA6", "result": 0.956, "unit": "µM"}, {"measurement": "potency estimated from few doses", "setting": "TNK1", "result": 0.43, "unit": "µM"}, {"measurement": "potency estimated from few doses", "setting": "TNK2", "result": 0.479, "unit": "µM"}]}
{"smiles": "CC(C(=O)NC1CCN(c2ccnc(Nc3ccc(F)cc3)n2)C1)c1ccc(Cl)cc1", "note": "(stereo not drawn) [GSK1379713A]", "values": [{"measurement": "potency estimated from few doses", "setting": "CDK6", "result": 2.08, "unit": "µM"}, {"measurement": "potency estimated from few doses", "setting": "HSP90B1", "result": 0.088, "unit": "µM"}, {"measurement": "potency estimated from few doses", "setting": "MAP2K1", "result": 2.23, "unit": "µM"}, {"measurement": "potency estimated from few doses", "setting": "MAP2K2", "result": 1.46, "unit": "µM"}, {"measurement": "potency estimated from few doses", "setting": "NNT", "result": 1.4, "unit": "µM"}, {"measurement": "potency estimated from few doses", "setting": "NQO1", "result": 1.65, "unit": "µM"}]}
